Inconclusive results are not listed. Activity calls are given as the source filed them. Unless noted, the call rests on the fitted dose curve; in most records, active means well fitted curve in the direction sought with a large enough effect; inconclusive means small, poorly fitted or top-dose-only effect, or another doubt; inactive means no such curve, though single readings can be large; an effect the other way counts as inactive or inconclusive.

Here are results for nine compounds from PubChem BioAssay (NCATS).

For experiment [1], the target named is Lysosomal acid glucosylceramidase (Homo sapiens) (UniProt P04062). Briefly: Glucocerebrosidase-p2 (AID 348; in the data active means potency below about 10 µM; further: potency means the concentration at half of the fitted maximal effect). The settings on record: purified GBA, blue fluorogenic substrate, 40 min. A digest of the protocol:
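Normal human glucocerebrosidase (0.2 nM) with blue fluorogenic substrate (80 uM final) in citrate/phosphate pH 5.9 with 10mM sodium taurocholate, 0.01% tween-20; 40 min RT, NaOH/glycine stop; fluorescence Ex 365/Em 440; AC50 from a titration from 0.6 nM upwards.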

The target of experiment [2] is Cytochrome P450 1A2 (Homo sapiens) (UniProt P05177). As to the kind of experiment: p450-cyp1a2 (AID 410; calls by dose curve; further: potency means the concentration at half of the fitted maximal effect). The settings on record: recombinant CYP1A2, luciferin-ME demethylation, luminescence; series mostly up to 57 µM. The method, boiled down: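 Luminescent demethylation readout: Luciferin-ME (100uM, equal to Km) turned over by 20nM CYP1A2 for 60 min at room temperature after NADPH regeneration addition, following 10 min compound preincubation. Normalization used 57 uM furafylline as full inhibition.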
Chain of Cytochrome P450 1A2 (Homo sapiens) (P05177 whole entry, looked up): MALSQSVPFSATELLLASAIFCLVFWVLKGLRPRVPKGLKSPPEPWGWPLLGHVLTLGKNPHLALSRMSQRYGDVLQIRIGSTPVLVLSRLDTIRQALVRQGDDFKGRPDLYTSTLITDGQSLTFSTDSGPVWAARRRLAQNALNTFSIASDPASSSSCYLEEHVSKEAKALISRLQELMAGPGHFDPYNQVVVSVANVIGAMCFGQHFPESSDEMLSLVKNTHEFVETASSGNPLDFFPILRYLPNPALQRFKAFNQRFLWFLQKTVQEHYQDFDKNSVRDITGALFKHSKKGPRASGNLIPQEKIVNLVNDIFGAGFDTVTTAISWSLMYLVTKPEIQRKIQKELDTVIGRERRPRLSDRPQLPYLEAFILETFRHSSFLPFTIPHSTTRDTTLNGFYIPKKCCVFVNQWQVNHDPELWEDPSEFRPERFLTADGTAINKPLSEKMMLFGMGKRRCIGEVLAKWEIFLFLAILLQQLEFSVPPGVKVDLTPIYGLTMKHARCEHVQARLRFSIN

The target in experiment [3] is 3',5'-cyclic-AMP phosphodiesterase 4B (Homo sapiens) (UniProt Q07343). As to the kind of experiment: qHTS Assay for Inhibitors of PDE-IV (AID 607; active means well fitted activation curve with a large enough effect in the main read-out, with a control signal flat, not every such curve was filed as active; further: potency means the concentration at half of the fitted maximal effect). The settings on record: HEK293 ACTOne CNG channel cells, membrane potential fluorescence; series mostly up to 22.9 µM. The method, boiled down: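 HEK293 ACTOne cells with CNG channel (1000/well), endogenous PDE4; membrane potential dye, compounds up to 22.9 uM final. Fluorescence Ex 535/Em 590; RO 20-1724 (100 uM final) as reference.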
Chain of 3',5'-cyclic-AMP phosphodiesterase 4B (Homo sapiens) (Q07343 whole entry, looked up): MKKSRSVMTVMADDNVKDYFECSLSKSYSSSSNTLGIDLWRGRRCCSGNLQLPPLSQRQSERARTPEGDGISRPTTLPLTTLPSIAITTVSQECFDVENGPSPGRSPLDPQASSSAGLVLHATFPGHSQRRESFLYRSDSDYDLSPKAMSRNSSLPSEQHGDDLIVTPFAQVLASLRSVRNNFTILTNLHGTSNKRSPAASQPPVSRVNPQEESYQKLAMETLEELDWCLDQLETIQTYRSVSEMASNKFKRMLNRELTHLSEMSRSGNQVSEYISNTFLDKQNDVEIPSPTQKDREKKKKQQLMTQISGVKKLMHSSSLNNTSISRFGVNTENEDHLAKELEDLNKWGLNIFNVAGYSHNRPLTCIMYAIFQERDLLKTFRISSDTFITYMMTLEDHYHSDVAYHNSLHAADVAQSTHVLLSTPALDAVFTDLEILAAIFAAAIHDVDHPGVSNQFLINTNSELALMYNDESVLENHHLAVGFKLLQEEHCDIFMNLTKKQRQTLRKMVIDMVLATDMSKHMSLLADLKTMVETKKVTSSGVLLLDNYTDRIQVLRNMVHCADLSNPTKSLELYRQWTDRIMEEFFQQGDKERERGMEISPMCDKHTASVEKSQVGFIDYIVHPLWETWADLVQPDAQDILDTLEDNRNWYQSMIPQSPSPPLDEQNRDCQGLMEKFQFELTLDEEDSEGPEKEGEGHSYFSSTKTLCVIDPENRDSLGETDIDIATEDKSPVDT

For experiment [4], the target named is Cytochrome P450 3A4 (Homo sapiens) (UniProt P08684). Briefly: qHTS Assay for Inhibitors and Substrates of Cytochrome P450 3A4 (AID 884). Further: potency means the concentration at half of the fitted maximal effect; nearly all actives have a fitted effect of over 50% in size. The following applies: recombinant CYP3A4, Luciferin-PPXE luminescence; series mostly up to 57.1 µM. The method, boiled down: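 Luminescent readout of luciferin produced by CYP3A4 (20 nM) dealkylation of Luciferin-PPXE, 25 uM (its KM). NADPH-driven reaction ran 60 min at RT after 10 min compound preincubation; data scaled to 57 uM ketoconazole as 100% inhibition.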
Chain of Cytochrome P450 3A4 (Homo sapiens) (P08684 whole entry, looked up): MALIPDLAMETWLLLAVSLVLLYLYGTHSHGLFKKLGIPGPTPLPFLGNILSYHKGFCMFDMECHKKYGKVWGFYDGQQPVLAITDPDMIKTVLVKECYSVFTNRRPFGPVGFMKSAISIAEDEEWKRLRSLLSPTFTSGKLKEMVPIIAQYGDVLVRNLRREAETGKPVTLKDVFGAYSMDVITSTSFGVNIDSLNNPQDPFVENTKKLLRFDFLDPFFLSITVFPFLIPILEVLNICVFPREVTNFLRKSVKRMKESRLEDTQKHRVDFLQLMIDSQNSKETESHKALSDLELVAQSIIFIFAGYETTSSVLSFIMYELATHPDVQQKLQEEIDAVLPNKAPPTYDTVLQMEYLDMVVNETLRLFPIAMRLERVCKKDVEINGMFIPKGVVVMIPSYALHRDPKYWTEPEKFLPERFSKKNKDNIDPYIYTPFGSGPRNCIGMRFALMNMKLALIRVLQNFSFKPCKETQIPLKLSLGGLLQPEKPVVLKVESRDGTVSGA

The target is the same in experiment [5]. As to the kind of experiment: qHTS Assay for Activators of Cytochrome P450 3A4 (AID 885). Further: nearly all actives have a fitted effect of over 65% in size. The settings on record: recombinant CYP3A4, Luciferin-PPXE luminescence, 60 min; series mostly up to 57.1 µM. A digest of the protocol:
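Human CYP3A4 dealkylates Luciferin-PPXE to luciferin, which luciferase detection converts to light. Substrate was at its KM (25uM), buffer 200mM KPO4, reaction 60 min at RT.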

Experiment [6] has as its target Cytochrome P450 2C19 (Homo sapiens) (UniProt P33261). Briefly: qHTS Assay for Inhibitors and Substrates of Cytochrome P450 2C19 (AID 899). Further: potency means the concentration at half of the fitted maximal effect; nearly all actives have a fitted effect of over 60% in size. The settings on record: recombinant CYP2C19, luciferin-H EGE luminescence; series mostly up to 57.1 µM. The method, boiled down:
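Luminescent read-out of luciferin formed from Luciferin-H EGE (10uM, equal to KM). Enzyme 5nM in 50mM KPO4; compound added, 10 min at 37C, then NADPH regenerating system for 60 min at 37C. Full inhibition defined by 57uM ketoconazole.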

In experiment [7] the target is Dual specificity protein kinase CLK4 (Homo sapiens) (UniProt Q9HAZ1). As to the kind of experiment: qHTS Assay for Inhibitors of CDC-like Kinase 4 (ADP-Glo Assay) (AID 1771). Further: nearly all actives have a fitted effect of over 70% in size. Further: potency means the concentration at half of the fitted maximal effect. The following applies: recombinant CLK4, ADP-Glo luminescence; series mostly up to 80 µM. The method, boiled down:
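ADP production was read by ADP-Glo luminescence after residual ATP depletion, following 1 h room-temperature reaction of 25 nM Clk4, 1 uM ATP and 100 uM RS peptide with MgCl2, EGTA, DTT and Triton X-100.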

The target of experiment [8] is Cytochrome P450 2C9 (Homo sapiens) (UniProt P11712). Briefly: qHTS Assay for Inhibitors and Substrates of Cytochrome P450 2C9 (AID 883). Further: potency means the concentration at half of the fitted maximal effect; nearly all actives have a fitted effect of over 60% in size. The settings on record: recombinant CYP2C9, luciferin-H luminescence, 60 min; series mostly up to 57.1 µM. The method, boiled down: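 10nM CYP2C9 + 100uM Luciferin-H (=KM), 25mM KPO4; cpd 10 min 37C; NADPH regen, 60 min 37C; stop/detect with P450 Glo-Buffer 20 min; luminescence. Norm. to 57uM sulphaphenazole as full inhibition.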
Chain of Cytochrome P450 2C9 (Homo sapiens) (P11712 whole entry, looked up): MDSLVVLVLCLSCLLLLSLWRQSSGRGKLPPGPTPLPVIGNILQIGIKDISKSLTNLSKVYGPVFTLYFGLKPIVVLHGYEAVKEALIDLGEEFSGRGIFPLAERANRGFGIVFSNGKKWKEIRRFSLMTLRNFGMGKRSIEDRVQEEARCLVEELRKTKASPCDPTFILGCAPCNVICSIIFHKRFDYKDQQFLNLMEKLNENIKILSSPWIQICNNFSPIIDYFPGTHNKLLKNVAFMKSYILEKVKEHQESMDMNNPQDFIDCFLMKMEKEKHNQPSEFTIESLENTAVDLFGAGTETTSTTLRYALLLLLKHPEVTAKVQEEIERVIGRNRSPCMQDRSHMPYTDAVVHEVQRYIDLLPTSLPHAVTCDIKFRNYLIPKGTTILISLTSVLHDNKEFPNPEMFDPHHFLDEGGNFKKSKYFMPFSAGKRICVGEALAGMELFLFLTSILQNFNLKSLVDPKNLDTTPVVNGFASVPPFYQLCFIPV

For experiment [9], the target named is Cytochrome P450 2D6 (Homo sapiens) (UniProt P10635). Briefly: qHTS Assay for Inhibitors and Substrates of Cytochrome P450 2D6 (AID 891). Further: potency means the concentration at half of the fitted maximal effect; nearly all actives have a fitted effect of over 60% in size. The following applies: recombinant CYP2D6, luciferin-ME EGE luminescence; series mostly up to 57.1 µM. A digest of the protocol:
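Luminescent read-out of luciferin formed by 5 nM human CYP2D6 demethylating 30 uM Luciferin-ME EGE (Km level) over 60 min at room temperature after NADPH regeneration addition. Data normalized to full inhibition by 1.43 uM quinidine.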

The target of experiment [10] is Dual specificity protein kinase CLK4 (Homo sapiens) (UniProt Q9HAZ1). Briefly: qHTS Assay for Inhibitors of CDC-like Kinase 4 (Kinase-Glo Assay) (AID 1770). Further: nearly all actives have a fitted effect of over 65% in size. Further: potency means the concentration at half of the fitted maximal effect. The following applies: recombinant Clk4, Kinase-Glo ATP depletion luminescence; series mostly up to 66.7 µM. A digest of the protocol: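 Recombinant human Clk4 (25 nM) phosphorylated RS repeat peptide (100 uM) with 1 uM ATP in Tris pH 7.5/MgCl2/EGTA/DTT/Triton buffer for 4.5 h at room temperature. Residual ATP was quantified by Kinase-Glo luciferase luminescence.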
Chain of Dual specificity protein kinase CLK4 (Homo sapiens) (Q9HAZ1 whole entry, looked up): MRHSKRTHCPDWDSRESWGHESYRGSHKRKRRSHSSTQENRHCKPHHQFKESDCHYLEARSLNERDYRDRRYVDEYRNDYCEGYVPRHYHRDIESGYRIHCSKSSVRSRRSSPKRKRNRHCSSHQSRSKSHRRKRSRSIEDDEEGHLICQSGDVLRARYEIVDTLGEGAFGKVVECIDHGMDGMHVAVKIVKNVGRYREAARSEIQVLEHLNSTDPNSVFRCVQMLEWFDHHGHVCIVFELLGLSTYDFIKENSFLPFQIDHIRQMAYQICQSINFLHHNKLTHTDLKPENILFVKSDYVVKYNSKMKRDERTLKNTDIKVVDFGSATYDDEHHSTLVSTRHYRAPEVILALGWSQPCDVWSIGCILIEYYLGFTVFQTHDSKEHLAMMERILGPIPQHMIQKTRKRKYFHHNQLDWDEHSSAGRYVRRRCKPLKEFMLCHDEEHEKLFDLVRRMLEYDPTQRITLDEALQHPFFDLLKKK

Experiment [11] shares this target. As to the kind of experiment: qHTS Assay for Inhibitors of CDC-like Kinase 4 (ADP-FP Assay) (AID 1795). Further: nearly all actives have a fitted effect of over 60% in size. The settings on record: Transcreener ADP fluorescence polarization; series mostly up to 50 µM. The method, boiled down:
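Recombinant human Clk4 (6.25 nM) phosphorylated RS repeat peptide (100 uM) with 1 uM ATP in Tris pH 7.5/MgCl2/EGTA/DTT/Triton buffer for one hour. ADP was quantified by Transcreener competitive fluorescence polarization against an ADP calibration curve.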

A short description of experiment [12]: Stat Signaling Pathway (AID 446; active means well fitted curve in either direction with a large enough effect, not every such curve was filed as active;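 further: ME-180 cervical cancer cells given 40 pM IL-6 alongside compound; SIE-controlled beta-lactamase reporter measured as 460/530 nm FRET emission ratio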). The following applies: ME-180 (cervical carcinoma) SIE beta-lactamase reporter, IL-6 stimulated, 5 h; series mostly up to 7.69 µM. The method, boiled down:
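Normalization used AC90 stimulation (300 pM IL-6) and AC90 inhibition (125 nM pan-JAK inhibitor at 40 pM IL-6). The underlying signal is SIE-driven beta-lactamase in ME-180 cells after 5 h IL-6 exposure with compound.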

Chain of Lysosomal acid glucosylceramidase (Homo sapiens) (P04062 whole entry, looked up): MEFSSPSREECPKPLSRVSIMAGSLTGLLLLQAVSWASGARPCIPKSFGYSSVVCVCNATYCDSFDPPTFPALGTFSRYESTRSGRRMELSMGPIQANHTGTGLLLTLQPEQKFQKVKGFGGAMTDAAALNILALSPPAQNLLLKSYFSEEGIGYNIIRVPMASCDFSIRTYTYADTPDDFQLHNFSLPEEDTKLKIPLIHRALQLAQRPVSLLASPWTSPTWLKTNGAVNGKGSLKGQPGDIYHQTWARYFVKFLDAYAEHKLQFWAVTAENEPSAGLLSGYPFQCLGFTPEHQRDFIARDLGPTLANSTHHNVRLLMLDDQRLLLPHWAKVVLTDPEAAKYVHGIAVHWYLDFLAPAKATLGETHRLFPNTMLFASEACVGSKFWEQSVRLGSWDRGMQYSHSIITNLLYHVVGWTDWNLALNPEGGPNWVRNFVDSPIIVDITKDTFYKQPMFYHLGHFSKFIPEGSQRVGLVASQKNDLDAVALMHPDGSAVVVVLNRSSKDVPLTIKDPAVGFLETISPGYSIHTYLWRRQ
Chain of Cytochrome P450 2C19 (Homo sapiens) (P33261 whole entry, looked up): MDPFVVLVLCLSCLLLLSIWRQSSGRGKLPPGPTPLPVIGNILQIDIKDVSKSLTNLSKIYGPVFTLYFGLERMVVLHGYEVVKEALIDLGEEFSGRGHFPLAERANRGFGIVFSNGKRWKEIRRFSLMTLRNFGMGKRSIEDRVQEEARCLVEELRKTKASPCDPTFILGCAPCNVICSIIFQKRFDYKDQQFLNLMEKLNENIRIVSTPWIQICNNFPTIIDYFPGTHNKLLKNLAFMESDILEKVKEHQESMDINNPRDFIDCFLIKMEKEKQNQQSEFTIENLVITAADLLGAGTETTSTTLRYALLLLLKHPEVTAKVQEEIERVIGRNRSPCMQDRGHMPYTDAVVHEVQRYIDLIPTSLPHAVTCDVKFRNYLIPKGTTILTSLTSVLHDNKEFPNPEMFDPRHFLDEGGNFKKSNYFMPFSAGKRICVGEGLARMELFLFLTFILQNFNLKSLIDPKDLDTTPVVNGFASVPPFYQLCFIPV
Chain of Cytochrome P450 2D6 (Homo sapiens) (P10635 whole entry, looked up): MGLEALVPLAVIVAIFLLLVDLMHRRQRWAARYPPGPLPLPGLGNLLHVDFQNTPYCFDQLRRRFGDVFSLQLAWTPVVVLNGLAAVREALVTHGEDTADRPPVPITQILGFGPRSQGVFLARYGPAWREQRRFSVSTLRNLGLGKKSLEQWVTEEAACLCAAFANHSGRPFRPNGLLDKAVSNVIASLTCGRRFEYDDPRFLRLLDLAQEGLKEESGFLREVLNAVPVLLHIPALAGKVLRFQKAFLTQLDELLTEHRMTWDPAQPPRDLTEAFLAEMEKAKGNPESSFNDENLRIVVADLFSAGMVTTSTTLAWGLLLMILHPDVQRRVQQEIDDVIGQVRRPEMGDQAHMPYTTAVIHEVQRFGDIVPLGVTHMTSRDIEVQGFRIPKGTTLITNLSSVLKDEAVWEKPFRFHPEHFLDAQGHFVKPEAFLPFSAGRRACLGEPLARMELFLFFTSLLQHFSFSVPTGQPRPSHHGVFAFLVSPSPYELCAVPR

On to `COc1ccc2[nH]cc(CCNc3nc(-c4ccccc4OC)nc4ccccc34)c2c1`, for which the Potency in experiment [1] is > 11.4 µM (inactive); in experiment [2], 6.31 µM (active); in experiment [4] it was 2.51 µM (active); in [6], 5.01 µM (active); in experiment [7], 35.5 µM (active). Besides, the Potency entry in experiment [3] is “inactive”. The outcome in experiment [5] was inactive.

As to `CCNc1ncc2nc(CCc3ccccc3)c(=O)n(CCC#N)c2n1`, the Potency in experiment [2] was 3.98 µM (active); in [8], 6.31 µM (active); in experiment [9], 158 nM (active). The Potency entry in experiment [10] and in experiment [11] was “inactive” in each case.

Take `CN1CCN(c2ncnc3ccc(-c4ccccc4C(F)(F)F)cc23)CC1`: the Potency in [1] is > 11.4 µM (inactive). Besides, in experiment [12], the compound was called inactive. The Potency result in [3], in experiment [7] and in experiment [11] was “inactive” throughout.

As to `CN1CCN(c2ncc3nc(-c4cccc(C#N)c4)c(=O)n(CCc4ccccc4)c3n2)CC1`, in experiment [1], the Potency is > 11.4 µM (inactive). The Potency result in experiment [3], in experiment [7] and in experiment [11] was “inactive” each time.

On to `N#Cc1cccc(-c2ccc3ncnc(NCc4cccs4)c3c2)c1`, for which the Potency in experiment [1] was > 11.4 µM (inactive); in experiment [2], 0.1 µM (active); in experiment [4], 3.16 µM (active); in experiment [10] it was 10 µM (active). The outcome in [12] was inactive. The Potency result in experiment [3] is “inactive”.

With `COc1ccccc1CNc1ncncc1-c1ccccc1Cl`, the values for the Potency in experiment [1], in [9] and in experiment [6] were > 11.4 µM (inactive), 2000 nM (active) and 1.26 µM (active), respectively. Moreover, the compound was called inactive in [12] and in experiment [5]. For the same compound, the Potency result in [3], in experiment [7] and in [11] was “inactive” each time.

Regarding `CN1CCN(c2ncnc3ccc(-c4cccc(C#N)c4)cc23)CC1`, the Potency is > 11.4 µM (inactive) in [1], 1.26 µM (active) in [2] and 15.8 µM (active) in experiment [10]. Besides, the result in [12] was inactive.

`COc1ccc(-n2c(=O)c(CCc3ccccc3)nc3cnc(OC)nc32)cc1`: the Potency in [1] is > 11.4 µM (inactive); in experiment [2], 15.8 µM (active); in experiment [3] it was 2 µM (active); in [6], 6.31 µM (active). For the same compound, the call in [12] and in experiment [5] was inactive. For the same compound, the Potency result in [7] and in experiment [11] was “inactive” each time.

Take `COCCn1c(=O)c(CCc2ccccc2)nc2cnc(Oc3ccccc3)nc21`: the call in [12] was inactive. In addition, the Potency entry in experiment [3], in experiment [7] and in experiment [11] was “inactive” in each case.
